Screens (PubChem BioAssay)
Most compounds without a hit are left out; they make up all but 3.2% or so of the library.
CHT allo act – allosterically activates the human high affinity choline transporter; B-score at 10 µM; Q9GZV3; AID 488977; CHT-expressing cells, membrane potential dye, choline EC20; stronger effect = higher value; LV-AA mutant CHT in HEK293 cells; 310,000 tested, 0.49% active;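 active = initial fluorescence not abnormally high and integrated response B-score, plate-corrected, over 3 SD above library mean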
Rce1 inhib – inhibitors of yeast Ras-converting enzyme; Q03530; yeast membranes, quenched prenylated peptide cleavage fluorescence; calls only; 290,000 tested, 0.27% active; AID 2563;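 active = fall in fluorescence gain of 50% or more versus controls, with final raw signal at or below 3038400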;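 also: plate controls were neutral control wells for no effect and wells lacking membranes for full effect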
Target sequence (Q03530 whole entry, looked up): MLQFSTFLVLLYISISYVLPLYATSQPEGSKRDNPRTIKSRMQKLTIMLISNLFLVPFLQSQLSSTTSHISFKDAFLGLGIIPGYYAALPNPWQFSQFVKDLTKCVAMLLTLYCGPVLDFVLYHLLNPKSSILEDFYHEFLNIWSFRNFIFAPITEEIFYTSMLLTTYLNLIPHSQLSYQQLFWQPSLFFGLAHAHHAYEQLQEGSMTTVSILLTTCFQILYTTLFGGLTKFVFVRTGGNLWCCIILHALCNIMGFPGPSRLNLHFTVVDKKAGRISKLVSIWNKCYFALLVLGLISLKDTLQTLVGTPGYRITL
CHT block – human CHT choline transport inhibition; CHT-expressing cells, membrane potential dye, choline response; stronger effect = lower value; 310,000 tested, 0.86% active; Q9GZV3; B-score at 10 µM;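 active = B-score over 3 SD under the library average, and starting fluorescence ratio not unusually high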;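 also: choline stimulus applied at its EC90 after an EC20 pre-addition; B-score computed on integrated fluorescence ratio after choline addition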
ANO1 block – mouse TMEM16A channel inhibition, primary screen; HEK293 TMEM16A/YFP iodide influx fluorescence, ionomycin; Q8BHY3; AID 588511; normalized B-score (activity score, 25-100; higher = stronger inhibition) at 10 µM; 310,000 tested, 1.2% active;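 active = ratio plate-corrected score three or more library SD toward inhibition, starting fluorescence score within five deviations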;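 also: score derived from kinetic fluorescence span divided by baseline fluorescence per well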
Kir21 inh – inhibitors of mouse Kir2.1 inward-rectifier potassium channel; P35561; HEK293-Kir2.1, FluxOR thallium flux fluorescence; stronger effect = lower value; AID 1672; 310,000 tested, 0.85% active; B-score at 10 µM;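 active = fluorescence ratio B-score at or below minus 3 SD of library scores, with starting-brightness B-score within 2 SD, cut at about -4.2 in these data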;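 also: channel flux triggered by added potassium and thallium sulfate stimulus; B-score of peak minus minimum fluorescence over baseline after thallium stimulus; more negative B-score means stronger Kir2.1 block with less thallium influx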
ANO1 activ – activates or potentiates the mouse TMEM16A chloride channel; Q8BHY3; HEK293 TMEM16A/YFP-H148Q/I152L, iodide quench fluorescence; stronger effect = lower value; B-score at 10 µM; 340,000 tested, 0.3% active;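 active = fluorescence-ratio B-score plate-corrected deviation score at least 3 library SD below zero, with starting fluorescence score within 5 deviations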;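 also: channel opened by trigger with iodide after compound preincubation; score built on the fluorescence ratio of max minus min over baseline; more negative score means more quench and so TMEM16A activation or potentiation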
CHT activ conf – human CHT activation, confirmatory screen; shares compounds with CHT allo act; CHT-expressing cells, membrane potential dye fluorescence (FDSS); % of choline EC20–EC90 response window; HEK293 expressing CHT LV-AA mutant; choline added at its EC20; activation, % at 10 µM; 2,500 tested, 91% active;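 active = primary screen active, with duplicate mean activation above negative control mean plus 3 SD, cut at about 11% in these data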
HEK293 MP dye – CHT activator counter-screen hit in parental HEK293 cells | shares compounds with CHT allo act | membrane potential dye fluorescence (FDSS); measured after EC20 choline addition | ratio readout change at 10 µM, hits read low | 2,500 tested, 62% active | AID 623908;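 active = duplicate-averaged ratio beyond 3 SD from buffer wells, up or down, though filed actives are nearly all decreases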
* hit, by the source's call; i = inactive; . = not tested or not shown.

SMILES	CHT allo act	Rce1 inhib	CHT block	ANO1 block	Kir21 inh	ANO1 activ	CHT activ conf	HEK293 MP dye
CN(C)CCC(=O)N1c2ccccc2Sc2ccc(C(F)(F)F)cc21	i	i	i	i	-0.69	i	.	.
O=C(Nc1ccncc1)Nc1ccccn1	i	i	i	i	-0.81	i	50*	-45*
O=C(CSc1ncn[nH]1)c1ccc(OC(F)F)cc1	7.2*	i	i	i	-3.8	i	1	i
CCOC(=O)c1c(C)oc2ccc(O)c(CN(C)C)c12	i	i	i	i	0.01	i	.	.
O=C(Nc1ccccc1)c1ccc[n+](Cc2ccc([N+](=O)[O-])cc2)c1	i	i	i	i	1.2	i	42*	-32*
CC(=O)c1cnc(SCc2ccc(Cl)cc2)nc1C	i	i	i	i	-0.15	i	.	.
CCN(CC)CCn1c(=N)n(CC(=O)c2ccc(Br)s2)c2ccccc21	6.4*	i	i	i	-3.1	i	21*	i
CCOc1nc(N=C(N)N)nc2c(C)cccc12	6.6*	i	i	i	0.23	i	54*	-60*
CCc1ccc(C(O)(CNCc2ccccc2)c2ccccc2)cc1 (configuration not stated)	i	i	i	i	-8.9*	i	24*	i
CN(C(=O)CCc1ccccc1)c1nnc(-c2ccncc2)s1	7.4*	i	i	i	0.93	i	28*	-30*
CCCCN(C(=O)c1cc(CN2C(=O)c3ccccc3C2=O)ccc1OC)c1c(N)n(CC(C)C)c(=O)[nH]c1=O	.	.	.	.	.	i	.	.
CCCCCCn1c(=O)c(-c2ccccc2)c(O)c2ccccc21	i	i	i	i	-3	i	.	.
CN(C)c1ccc(O)c2c1CC1CC3C(N(C)C)C(=O)C(C(N)=O)=C(O)[C@@]3(O)C(=O)C1=C2O (some centres not stated)	i	i	i	i	0.51	i	.	.
COc1ccc2nc(N(CCN(C)C)C(=O)/C=C/c3cccs3)sc2c1	7.2*	i	i	i	3.7	i	35*	-32*
COc1cccc(Nc2nc(-c3sc(C)nc3C)cs2)c1	i	i	i	i	-1.1	i	.	.
Cn1cnc(S(=O)(=O)N2CCN(C(c3ccccc3)c3ccccc3)CC2)c1	i	i	i	i	-0.02	i	.	.
CCc1nccn1Cc1cc(C=O)ccc1OC	i	i	i	i	0.64	i	61*	-44*
CC(C)=CC(=O)OCc1cc([N+](=O)[O-])cc2c1OCOC2	i	i	i	i	-0.28	i	.	.
CCOC(=O)C(NC(=O)CC)(Nc1sc2c(c1C(=O)OC)CCN(C)C2)C(F)(F)F (configuration not stated)	7.5*	i	i	i	-1.4	i	26*	-49*
N#Cc1ccc(CN2CCN(CC(=O)NCCc3ccc(Cl)cc3Cl)CC2)cc1	i	i	i	i	-0.32	i	.	.
Cc1ccc2c(c1)nc(NCCCO)n2C	i	i	i	i	.	i	19*	-41*
COc1cccc(N2CCN(C(=O)c3ccc(CS(=O)Cc4ccc(C)cc4)o3)CC2)c1 (configuration not stated)	i	i	i	i	0.94	i	.	.
COCCCn1nnnc1SCC(=O)Nc1nc(C)c(C)s1	i	i	i	i	1.6	i	.	.
O=C(CNC(=O)c1ccc(Br)o1)NNC(=O)c1ccccc1F	i	i	i	i	0.29	i	.	.
CCNc1c(NC(C)=O)c(=O)oc2ccccc12	i	i	i	i	0.13	i	1	i
SMILES	CHT allo act	Rce1 inhib	CHT block	ANO1 block	Kir21 inh	ANO1 activ	CHT activ conf	HEK293 MP dye
COc1ccc2sc(C)[n+](C)c2c1	11*	i	i	i	0.02	i	39*	-30*
Cc1ccccc1C(=O)NCC(c1ccco1)N1CCc2ccccc2C1 (configuration not stated)	i	i	i	i	-1.2	i	-1	i
Cc1c(Cc2ccccc2)c(=O)oc2c(O)c(O)ccc12	.	i	.	.	-2.5	i	.	.
Cc1ccc(CNCC(O)(c2ccccc2)c2ccc(Cl)cc2)cc1 (configuration not stated)	.	i	.	.	-2.8	i	.	.
O=C(c1ccc(CS(=O)Cc2ccc(Cl)cc2)o1)N1CCN(c2cccc(Cl)c2)CC1 (configuration not stated)	i	i	i	i	0.24	i	.	.
C=CCNC(=O)c1ccc2c3n(nc2c1)-c1ccc(Cl)cc1CO3	6.5*	i	i	i	0.32	i	15*	-20*
O=C(c1ccccc1O)N1N=C(C(F)(F)F)CC1(O)c1ccc([N+](=O)[O-])cc1 (configuration not stated)	i	i	i	i	0.16	i	.	.
COc1ccc(N2CCN(c3oc(COc4ccc(Cl)cc4)nc3C#N)CC2)cc1	8*	i	i	i	0	i	36*	i
CCn1c(=O)c2c(nc3n2CCCN3c2cccc(C)c2)n(C)c1=O	i	i	i	i	0.09	i	.	.
O=c1c2ccccc2nc2n1C(CSCc1ccc(Cl)cc1)CS2 (configuration not stated)	8.2*	i	i	i	-2.3	i	11*	i
COc1ccc(C2=CSC3=NCCN23)cc1Br	6.6*	i	i	i	-0.68	i	29*	-47*
CC1CN(C(=O)COC(=O)c2ccc(Cl)c(S(=O)(=O)N3CCCCC3)c2)CC(C)O1 (configuration not stated)	i	i	i	i	1.2	i	.	.
CN1CCN(c2nc3c(c(=O)[nH]c(=O)n3C)n2CCCSc2ncccn2)CC1	7.7*	i	i	i	1	i	46*	-54*
Cc1nc(NC(C)c2ccccc2)c2c3c(sc2n1)CCC3 (configuration not stated)	i	i	i	i	0.36	i	18*	i
